Reference: PubChem BioAssay (Tox21)
Several values for one entry are separate records, joined by “and”; a condition that tells them apart may be missing. Equal entries are not always repeated. Results filed as inconclusive are left out. Activity calls are given as the source filed them. Unless noted, the call rests on the fitted dose curve; in most records, active means well fitted curve in the direction sought with a large enough effect in the repeat runs; inconclusive means weak or mixed curves; inactive means no such curve, though single readings can be large; an effect the other way counts as inactive or inconclusive.

Columns and labels:
[1] = target: Acetylcholinesterase (Homo sapiens) (UniProt P22303); test: Acetylcholinesterase (AChE) small molecule antagonists: enzyme-based qHTS assay (AID 1347397; calls by dose curve; further: nearly all actives have a fitted effect of over 55% in size; further: potency means the concentration at half of the fitted maximal effect); details: Potency: AChE enzyme activity inhibition
Procedure, shortened: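 Compound or DMSO vehicle was pin-transferred onto recombinant human AChE (50 mU/mL as dispensed) and left 30 min at room temperature. Acetylthiocholine with DTNB then started the reaction, read colorimetrically 10 min later.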

[2] = target: Acetylcholinesterase (Homo sapiens) (UniProt P22303); test: Acetylcholinesterase (AChE) small molecule antagonists: fluorescence cell-based qHTS assay (AID 1347398; calls by dose curve; further: nearly all actives have a fitted effect of over 50% in size; further: potency means the concentration at half of the fitted maximal effect); details: Potency: AChE activity
Procedure, shortened: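 Using neuroblastoma SH-SY5Y cells as the enzyme source, test chemicals are preincubated 30 min at 37 C; AChE-driven acetylthiocholine cleavage is then quantified by thiocholine-dependent Thiolite Green fluorescence after 40 min at room temperature.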

[3] = target: Acetylcholinesterase (Homo sapiens) (UniProt P22303); test: Acetylcholinesterase (AChE) small molecule antagonists: enzyme-based qHTS assay with human liver microsomes (AID 1347399; calls by dose curve; further: nearly all actives have a fitted effect of over 60% in size); details: Potency: qHTS inhibition
Procedure, shortened: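 Recombinant human AChE (50 mU/mL in the enzyme mix) and human liver microsomes (0.25 mg/mL final) were preincubated with compound and NADPH (0.25 mg/mL final) for 30 min at 37 C. Acetylthiocholine/DTNB was then added; thiocholine was read colorimetrically after 10 min at room temperature.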

[4] = target: Cytochrome P450 3A4 (Homo sapiens) (UniProt P08684); test: Cytochrome P450 Family 3 Subfamily A Member 4 (CYP3A4) small molecule antagonists: luciferase reporter qHTS assay (AID 1671201); further: nearly all actives have a fitted effect of over 50% in size; further: potency means the concentration at half of the fitted maximal effect
Procedure, shortened: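 CYP3A4 activity was followed with a P450-Glo proluciferin substrate. Test compounds in DMSO were preincubated 10 min; NADPH regeneration then ran 1 h, and light output was read 20 min after detection reagent.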

[5] = target: Cytochrome P450 2D6 (Homo sapiens) (UniProt P10635); test: Cytochrome P450 Family 2 Subfamily D Member 6 (CYP2D6) small molecule antagonists: luciferase reporter qHTS assay (AID 1671196); further: nearly all actives have a fitted effect of over 50% in size; further: potency means the concentration at half of the fitted maximal effect
Procedure, shortened: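 Room-temperature luminescent CYP2D6 activity assay: compound preincubated 10 min with enzyme–substrate mix, NADPH-initiated reaction 1 h, detection reagent 20 min before reading.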

[6] = target: Cytochrome P450 2C19 (Homo sapiens) (UniProt P33261); test: Cytochrome P450 Family 2 Subfamily C Member 19 (CYP2C19) small molecule antagonists: luciferase reporter qHTS assay (AID 1671197); further: nearly all actives have a fitted effect of over 65% in size; further: potency means the concentration at half of the fitted maximal effect
Procedure, shortened: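 First, compounds are pinned into enzyme-substrate mix and held 10 min at room temperature. Second, NADPH regeneration solution is added and plates incubate 1 h at 37C. Third, detection reagent is added and luminescence read after 20 min.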

[7] = target: Cytochrome P450 2C9 (Homo sapiens) (UniProt P11712); test: Cytochrome P450 Family 2 Subfamily C Member 9 (CYP2C9) small molecule antagonists: luciferase reporter qHTS assay (AID 1671198); further: nearly all actives have a fitted effect of over 50% in size; further: potency means the concentration at half of the fitted maximal effect
Procedure, shortened: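 CYP2C9 activity was measured with a P450-Glo proluciferin substrate. Enzyme–substrate mix was held with compound for 10 min at room temperature, then NADPH regeneration solution was added for 1 h at 37C. Luciferin product was read as luminescence.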

[8] = target: Voltage-gated inwardly rectifying potassium channel KCNH2 (Homo sapiens) (UniProt Q12809); test: Human Ether-a-go-go-Related Gene (hERG) channel small molecule antagonists: fluorescence cell-based qHTS assay (AID 1671200); further: nearly all actives have a fitted effect of over 50% in size; further: potency means the concentration at half of the fitted maximal effect
Procedure, shortened: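 In this thallium-flux screen, overnight-cultured U2OS cells bearing the channel are dye-loaded in darkness for an hour, rested 10 min at room temperature, and then monitored kinetically at 480/540 nm for two minutes post-stimulus.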

[9] = target: Cytochrome P450 1A2 (Homo sapiens) (UniProt P05177); test: Cytochrome P450 Family 1 Subfamily A Member 2 (CYP1A2) small molecule antagonists: luciferase reporter qHTS assay (AID 1671199); further: nearly all actives have a fitted effect of over 50% in size; further: potency means the concentration at half of the fitted maximal effect
Procedure, shortened: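 Room-temperature CYP1A2 reaction with proluciferin substrate: compounds added from DMSO, 10 min preincubation, NADPH regeneration for 1 h. Luciferin detection reagent then added; luminescence recorded as RLU.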

Measured: Potency

Sequence of Cytochrome P450 2C19 (Homo sapiens) (P33261 whole entry, looked up): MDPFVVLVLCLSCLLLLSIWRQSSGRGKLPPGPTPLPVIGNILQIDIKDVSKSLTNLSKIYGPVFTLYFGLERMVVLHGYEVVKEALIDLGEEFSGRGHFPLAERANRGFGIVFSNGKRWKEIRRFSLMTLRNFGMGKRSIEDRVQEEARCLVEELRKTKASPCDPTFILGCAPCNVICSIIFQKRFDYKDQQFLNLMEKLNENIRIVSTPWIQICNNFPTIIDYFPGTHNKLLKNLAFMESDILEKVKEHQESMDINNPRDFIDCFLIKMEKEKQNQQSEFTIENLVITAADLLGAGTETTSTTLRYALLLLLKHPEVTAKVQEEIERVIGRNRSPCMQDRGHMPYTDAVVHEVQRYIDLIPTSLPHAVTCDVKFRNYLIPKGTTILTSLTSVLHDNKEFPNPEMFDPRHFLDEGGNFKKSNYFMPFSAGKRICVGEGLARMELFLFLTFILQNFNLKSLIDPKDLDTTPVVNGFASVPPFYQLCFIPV
Sequence of Acetylcholinesterase (Homo sapiens) (P22303 whole entry, looked up): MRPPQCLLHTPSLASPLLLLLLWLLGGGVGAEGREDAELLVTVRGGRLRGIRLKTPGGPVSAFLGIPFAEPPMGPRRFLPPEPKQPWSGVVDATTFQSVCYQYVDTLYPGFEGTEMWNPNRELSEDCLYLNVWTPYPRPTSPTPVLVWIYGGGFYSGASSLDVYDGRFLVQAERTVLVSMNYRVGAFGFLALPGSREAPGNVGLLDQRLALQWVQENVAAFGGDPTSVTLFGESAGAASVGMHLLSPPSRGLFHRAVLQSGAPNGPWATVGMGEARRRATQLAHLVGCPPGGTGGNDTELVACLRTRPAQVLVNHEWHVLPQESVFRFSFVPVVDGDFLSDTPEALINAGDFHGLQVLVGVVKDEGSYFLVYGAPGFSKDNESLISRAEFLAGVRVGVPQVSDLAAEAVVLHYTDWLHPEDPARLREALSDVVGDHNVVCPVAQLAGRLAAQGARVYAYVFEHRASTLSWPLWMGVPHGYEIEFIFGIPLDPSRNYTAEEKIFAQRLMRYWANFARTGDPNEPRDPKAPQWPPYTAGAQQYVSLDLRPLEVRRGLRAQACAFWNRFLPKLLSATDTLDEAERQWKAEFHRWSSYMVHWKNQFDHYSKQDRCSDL
Sequence of Cytochrome P450 1A2 (Homo sapiens) (P05177 whole entry, looked up): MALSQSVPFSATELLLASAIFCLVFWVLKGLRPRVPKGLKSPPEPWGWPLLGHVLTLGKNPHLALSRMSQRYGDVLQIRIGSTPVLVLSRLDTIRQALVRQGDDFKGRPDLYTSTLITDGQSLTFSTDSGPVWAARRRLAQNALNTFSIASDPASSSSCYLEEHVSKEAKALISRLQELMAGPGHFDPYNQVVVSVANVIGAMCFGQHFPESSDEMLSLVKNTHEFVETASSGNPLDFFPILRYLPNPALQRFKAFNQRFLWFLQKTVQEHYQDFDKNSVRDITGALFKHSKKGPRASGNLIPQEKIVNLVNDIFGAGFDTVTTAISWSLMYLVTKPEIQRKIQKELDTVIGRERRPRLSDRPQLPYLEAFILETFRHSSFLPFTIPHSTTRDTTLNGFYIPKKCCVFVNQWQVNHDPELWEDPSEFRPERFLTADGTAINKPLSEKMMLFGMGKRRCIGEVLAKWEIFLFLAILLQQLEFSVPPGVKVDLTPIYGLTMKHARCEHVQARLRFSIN
Sequence of Cytochrome P450 2C9 (Homo sapiens) (P11712 whole entry, looked up): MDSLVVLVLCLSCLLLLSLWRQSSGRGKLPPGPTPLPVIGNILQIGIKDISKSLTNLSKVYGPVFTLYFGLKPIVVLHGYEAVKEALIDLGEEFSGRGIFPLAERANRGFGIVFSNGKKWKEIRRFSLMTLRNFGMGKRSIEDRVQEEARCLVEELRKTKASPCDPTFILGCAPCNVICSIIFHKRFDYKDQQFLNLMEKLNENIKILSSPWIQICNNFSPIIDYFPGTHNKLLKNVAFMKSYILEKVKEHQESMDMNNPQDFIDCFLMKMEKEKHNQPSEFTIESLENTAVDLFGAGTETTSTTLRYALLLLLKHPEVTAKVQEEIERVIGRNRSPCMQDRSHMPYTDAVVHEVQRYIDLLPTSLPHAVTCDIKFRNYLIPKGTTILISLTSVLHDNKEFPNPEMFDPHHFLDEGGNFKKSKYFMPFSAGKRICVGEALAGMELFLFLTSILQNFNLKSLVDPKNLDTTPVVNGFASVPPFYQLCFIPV
Sequence of Voltage-gated inwardly rectifying potassium channel KCNH2 (Homo sapiens) (Q12809 whole entry, looked up): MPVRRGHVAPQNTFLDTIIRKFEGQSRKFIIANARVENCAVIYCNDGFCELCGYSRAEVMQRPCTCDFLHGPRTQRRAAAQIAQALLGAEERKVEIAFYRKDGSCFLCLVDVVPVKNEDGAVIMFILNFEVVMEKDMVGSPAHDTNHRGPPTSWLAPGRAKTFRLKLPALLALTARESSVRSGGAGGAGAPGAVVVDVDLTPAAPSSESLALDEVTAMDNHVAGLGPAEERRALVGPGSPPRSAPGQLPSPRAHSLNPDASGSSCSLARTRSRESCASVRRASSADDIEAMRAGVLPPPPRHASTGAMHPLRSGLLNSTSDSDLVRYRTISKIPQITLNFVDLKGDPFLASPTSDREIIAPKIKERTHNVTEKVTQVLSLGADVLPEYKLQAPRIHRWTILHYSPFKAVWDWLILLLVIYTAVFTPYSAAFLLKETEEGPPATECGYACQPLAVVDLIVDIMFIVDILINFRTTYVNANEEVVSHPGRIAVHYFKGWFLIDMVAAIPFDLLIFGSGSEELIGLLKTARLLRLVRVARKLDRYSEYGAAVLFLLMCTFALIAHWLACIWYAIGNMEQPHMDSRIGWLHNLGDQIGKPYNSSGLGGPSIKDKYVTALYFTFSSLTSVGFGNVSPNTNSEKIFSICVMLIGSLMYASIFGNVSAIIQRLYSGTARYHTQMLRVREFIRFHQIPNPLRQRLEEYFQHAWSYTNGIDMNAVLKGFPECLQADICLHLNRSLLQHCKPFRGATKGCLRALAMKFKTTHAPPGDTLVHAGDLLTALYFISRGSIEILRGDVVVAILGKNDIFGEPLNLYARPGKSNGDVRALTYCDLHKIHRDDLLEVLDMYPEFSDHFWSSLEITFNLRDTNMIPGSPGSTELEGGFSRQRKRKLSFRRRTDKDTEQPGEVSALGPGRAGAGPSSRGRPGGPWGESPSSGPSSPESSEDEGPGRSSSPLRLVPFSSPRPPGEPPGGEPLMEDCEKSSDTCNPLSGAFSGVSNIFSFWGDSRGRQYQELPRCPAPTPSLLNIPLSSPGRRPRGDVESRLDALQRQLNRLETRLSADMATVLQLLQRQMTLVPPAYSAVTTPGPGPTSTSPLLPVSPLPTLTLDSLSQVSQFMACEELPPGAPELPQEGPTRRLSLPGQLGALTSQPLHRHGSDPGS
Sequence of Cytochrome P450 2D6 (Homo sapiens) (P10635 whole entry, looked up): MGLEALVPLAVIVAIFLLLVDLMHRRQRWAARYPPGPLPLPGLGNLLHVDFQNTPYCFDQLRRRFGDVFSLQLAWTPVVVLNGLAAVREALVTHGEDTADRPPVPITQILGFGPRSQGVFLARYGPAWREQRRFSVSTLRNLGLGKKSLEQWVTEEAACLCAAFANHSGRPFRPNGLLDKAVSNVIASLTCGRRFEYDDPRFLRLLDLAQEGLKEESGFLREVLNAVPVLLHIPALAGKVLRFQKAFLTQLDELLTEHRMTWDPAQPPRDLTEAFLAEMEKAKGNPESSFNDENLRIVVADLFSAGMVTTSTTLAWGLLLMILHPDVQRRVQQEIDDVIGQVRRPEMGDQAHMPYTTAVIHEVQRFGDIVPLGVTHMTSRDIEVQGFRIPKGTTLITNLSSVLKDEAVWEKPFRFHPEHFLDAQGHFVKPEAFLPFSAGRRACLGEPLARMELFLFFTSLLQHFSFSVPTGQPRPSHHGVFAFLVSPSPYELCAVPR
Sequence of Cytochrome P450 3A4 (Homo sapiens) (P08684 whole entry, looked up): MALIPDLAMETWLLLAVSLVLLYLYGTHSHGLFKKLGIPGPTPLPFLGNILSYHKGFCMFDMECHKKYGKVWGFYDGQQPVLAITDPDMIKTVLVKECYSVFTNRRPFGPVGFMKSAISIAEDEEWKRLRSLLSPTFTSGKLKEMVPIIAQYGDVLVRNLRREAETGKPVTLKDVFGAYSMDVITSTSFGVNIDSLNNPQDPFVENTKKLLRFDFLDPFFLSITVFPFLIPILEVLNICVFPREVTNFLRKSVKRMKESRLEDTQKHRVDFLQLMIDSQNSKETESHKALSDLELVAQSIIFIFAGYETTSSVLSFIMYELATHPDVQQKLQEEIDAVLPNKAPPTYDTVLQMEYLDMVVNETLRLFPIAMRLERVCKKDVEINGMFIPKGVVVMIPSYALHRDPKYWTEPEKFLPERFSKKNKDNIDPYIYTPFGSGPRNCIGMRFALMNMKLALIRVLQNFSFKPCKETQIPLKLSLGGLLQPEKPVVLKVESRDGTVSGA

Fc1ccc(C(OCCN2CCN(CCCc3ccccc3)CC2)c2ccc(F)cc2)cc1
inactive: [1] | [2] | [3] | [4]

C=C(C)C(=O)[O][Sn]([CH2]CCC)([CH2]CCC)[CH2]CCC
inactive: [1] | [3]
active: [5] 2.24 µM | [6] 0.71 µM | [7] 11.2 µM | [8] 4.9 µM | [4] 22.4 µM

Cc1c([N+](=O)[O-])c(C)c([N+](=O)[O-])c(C(C)(C)C)c1[N+](=O)[O-]
active: [9] 5.03 µM
not listed: [2] | [8]
inactive: all other assays above

Cc1ccccc1OP(=O)(Oc1ccccc1C)Oc1ccccc1C
active: [7] 5.66 µM
inactive: [1] | [2] | [4]

N#Cc1c2ccccc2cc2ccccc12
active: [9] 0.2 µM
not listed: [2] | [7]
inactive: all other assays above

O=S(=O)(NS(=O)(=O)C(F)(F)F)C(F)(F)F
active: [5] 0.447 µM | [6] 39.8 µM | [7] 6.31 µM | [9] 44.7 µM | [8] 38.8 µM
inactive: [1] | [3]

CC(=O)[O][Sn]([c]1ccccc1)([c]1ccccc1)[c]1ccccc1
inactive: [1] | [3]
active: [5] 0.2 µM | [6] 5.03 µM | [7] 0.894 µM | [8] 1.1 µM | [4] 12.6 µM

CC(C)(C)c1ccc(OP(=O)(Oc2ccccc2)Oc2ccccc2)cc1
active: [1] 22.6 µM | [7] 5.06 µM | [9] 16 µM | [8] 15.6 µM
inactive: [3] | [5] | [4]

O.O.O.O=C([O-])[C@H]([O-])[C@@H]([O-])C(=O)[O-].O=C([O-])[C@H]([O-])[C@@H]([O-])C(=O)[O-].[K+].[K+].[Sb+3].[Sb+3]
inactive: [1] | [2] | [8]

[Cl][Hg][c]1ccccc1
inactive: [1] | [3]
active: [5] 0.796 µM | [6] 5.03 µM | [7] 3.99 µM | [9] 28.3 µM | [8] 17.4 µM | [4] 8.94 µM

Cc1cccc(Cc2cnc[nH]2)c1C
inactive: [1] | [3] | [8]
active: [5] 2.45 µM | [6] 2.19 µM | [7] 0.347 µM | [9] 0.911 µM

COCCC#N
not listed: [2] | [6]
inactive: all other assays above

CCO/N=C(\CC)C1=C(O)CC(c2c(C)cc(C)cc2C)CC1=O (stereo not drawn)
active: [5] 27.5 µM | [6] 5.03 µM | [7] 7.31 µM
inactive: [1] | [3] | [8] | [4]

CCN(CC)C(=O)N[C@@H]1C=C2c3cccc4[nH]cc(c34)C[C@@H]2N(C)C1
inactive: [1] | [3]

CN=C=O
active: [5] 57.2 µM | [9] 36.1 µM
not listed: [2]
inactive: all other assays above

O=C1C(Cl)=C(Cl)C(=O)C(Cl)=C1Cl
active: [2] 35.5 µM and 63.3 µM | [5] 31.6 µM and 25.2 µM | [6] 7.94 µM and 11.2 µM | [7] 5.01 µM and 8.94 µM | [9] 35.6 µM | [8] 34.7 µM | [4] 22.4 µM
inactive: [1]

Cc1nn(-c2cc(NS(C)(=O)=O)c(Cl)cc2Cl)c(=O)n1C(F)F
active: [7] 39.9 µM
not listed: [2] | [9]
inactive: all other assays above

Clc1cc(Cl)c(-c2cc(Cl)c(Cl)cc2Cl)cc1Cl
not listed: [2] | [6] | [9]
inactive: all other assays above

C[N+]1(C)[C@@H]2CC[C@H]1CC(OC(=O)C(CO)c1ccccc1)C2 (stereo partly drawn)
not listed: [2]
inactive: all other assays above

CCCCN(CCCC)C(=S)[S-].CCCCN(CCCC)C(=S)[S-].[Ni+2]
not listed: [2]
inactive: all other assays above

O=C(Cl)c1ccccc1F
not listed: [5] | [6] | [7]
inactive: all other assays above

C=CCOC(=O)c1ccccc1N
active: [5] 63.7 µM | [6] 25.4 µM | [7] 35.8 µM | [9] 7.15 µM | [4] 40.2 µM
inactive: [1] | [3] | [8]
